These results are taken from PubChem BioAssay AID606 (Columbia University Molecular Screening Center, 2007).

Molecules are shown by their SMILES. Screen size: about 52,000 compounds; fewer than 10 were called active. The list is a sample of the results. Values without a mark were called inactive.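 The calls were made as follows: active = IC50 under 40 µM in the dose-response test; inactive = IC50 of 40 µM or more, or never dose-tested.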

The target of the assay is Tyrosine-protein phosphatase non-receptor type 22 (Homo sapiens) (UniProt Q9Y2R2). The experiment in a line: inhibition of human PTPN22 tyrosine phosphatase – biochemical, DiFMUP fluorescence, recombinant catalytic domain, 10 µM, primary screen (AID 606). Particulars: recombinant LYP catalytic domain, at 10 µM, active compounds read high.
Chain of Tyrosine-protein phosphatase non-receptor type 22 (Homo sapiens) (Q9Y2R2 whole entry, looked up, the tested form may be a part): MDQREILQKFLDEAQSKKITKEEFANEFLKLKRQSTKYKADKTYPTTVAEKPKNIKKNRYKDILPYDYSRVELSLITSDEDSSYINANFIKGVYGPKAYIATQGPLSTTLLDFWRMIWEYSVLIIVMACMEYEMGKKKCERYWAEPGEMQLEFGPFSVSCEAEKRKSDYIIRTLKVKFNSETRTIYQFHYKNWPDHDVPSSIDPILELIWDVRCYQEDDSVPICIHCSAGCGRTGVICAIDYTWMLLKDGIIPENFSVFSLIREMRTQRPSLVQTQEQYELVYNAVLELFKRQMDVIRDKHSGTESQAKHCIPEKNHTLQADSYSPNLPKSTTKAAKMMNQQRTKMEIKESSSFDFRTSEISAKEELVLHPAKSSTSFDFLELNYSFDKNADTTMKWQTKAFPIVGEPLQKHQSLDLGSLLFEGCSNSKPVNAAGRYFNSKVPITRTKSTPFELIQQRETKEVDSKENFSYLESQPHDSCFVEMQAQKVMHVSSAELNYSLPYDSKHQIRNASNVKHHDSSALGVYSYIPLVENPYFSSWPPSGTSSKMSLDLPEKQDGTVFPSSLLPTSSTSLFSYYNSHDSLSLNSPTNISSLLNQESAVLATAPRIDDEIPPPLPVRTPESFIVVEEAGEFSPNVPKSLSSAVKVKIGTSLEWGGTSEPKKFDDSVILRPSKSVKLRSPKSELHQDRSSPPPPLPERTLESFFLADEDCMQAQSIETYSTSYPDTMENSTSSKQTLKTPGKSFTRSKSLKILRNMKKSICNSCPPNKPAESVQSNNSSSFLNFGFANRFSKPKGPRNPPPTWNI
As for `COc1ccc(C(=O)N2CCN(c3ccc(C)cc3)CC2)cc1OC`, the inhibition (usually the drop in the measured response relative to a control, in per cent) was -3.18%. As to `CCNC(=O)CC1C(=O)N(c2ccccc2)C(=O)N1CCC(C)C` (configuration not stated), the inhibition is 5.24%. Under `COc1ccccc1-n1c(CNC(=O)c2ccco2)nnc1SCC(=O)Nc1nccs1` stands 3.45%. As for `CCOC(=O)Cn1c(=N)n(Cc2ccccc2)c2ccccc21`, the inhibition is -0.97%. Consider `Cn1c(CN2CCOCC2)nc2cc(NC(=O)c3ccccc3Cl)ccc21`, for which the inhibition is 10.7%.

Take `Cc1cc(C)n2nc(C(=O)Nc3ccccc3N3CCOCC3)nc2n1`: the inhibition is 15.1%. Take `CCCn1c(N)c(C(=O)CN2CCN(S(=O)(=O)c3cccs3)CC2)c(=O)[nH]c1=O`: the inhibition was -0.47%.

As for `CCCN(c1ccc(OCC)cc1)c1ncnc2nc[nH]c12`, the inhibition was 16.1%. Take `CC1(C)Cc2c(sc(NC(=O)c3ccco3)c2C#N)CO1`: the inhibition is 4.29%.

Regarding `CC(=O)c1ccc(OCCCC(=O)n2nnc3ccccc32)cc1`, the inhibition was 14.1%. With `Cc1cc(C(F)(F)F)nc(SCC(=O)Nc2ccccc2)n1`, the inhibition is 0.2%.

Take `C=CCSc1nc(C)c(CC(=O)OCCCC)c(=O)[nH]1`: the inhibition was 2.59%. With `CCOC(=O)c1oc2c(CN3CCCCC3C)c(O)ccc2c(=O)c1-c1ccc(OC)c(OC)c1` (configuration not stated) the figure was 15.8%; with `CC(=O)NC(c1ccccc1)c1nc2ccccc2[nH]1` (configuration not stated), -1.04%. For the compound `CCCn1c(NCc2ccco2)nc2ccccc21`, the inhibition was 11.7%.

On to `COc1ccc(CCNc2cc(=O)[nH]c(N)n2)cc1`, for which the inhibition was 16.4%. With `COC(=O)c1ccc(CSc2nc3scc(-c4cccs4)c3c(=O)[nH]2)o1` the figure was 3.74%; with `COc1ccc(NC2CCN(C3CC(=O)N(c4ccc(F)c(Cl)c4)C3=O)CC2)cc1` (configuration not stated), 4.79%.

For the compound `COc1ccc(CC(=O)N2CCN=C2SC)cc1`, the inhibition is 7.94%. Under `O=S(=O)(Nc1ccc2c(c1)oc1ccccc12)N1CCCC1` stands -2.32%.

As for `Cc1ccc(S(=O)(=O)/N=C(/Nc2nc(C)cc(C)n2)N2CCOCC2)cc1`, the inhibition is 2.14%. Consider `Cc1nnc(NCc2ccco2)c2ccccc12`, for which the inhibition was 5.7%.
